Test system: TGFBR2
Settings: concentration: 1 μM, replicates: in singlicate; n = 1
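Further: KINOMEscan kinase panel screen.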

SMILES	%Inh
COC(=O)c1c(-c2ccccc2)c2cc(Cl)ccc2c(=O)n1Cc1ccc(S(C)(=O)=O)cc1	5%
FC(F)(F)c1ccc(-c2cc(-c3c[nH]nc3-c3ccccn3)ccn2)cc1 [GW599550]	77%
COc1ccc(NC(=O)c2ccc(-c3cc(-c4nnc(C)o4)ccc3C)cc2)cc1 [GW595885]	0%
COc1ccc(-c2nc3n(c2-c2ccncc2)CCC3)cc1 [SKF-104493]	0%
Cl.Cl.c1ccc(-c2cc3ccncc3cc2OC2CCNCC2)cc1 [GSK1122999]	0%
CS(=O)(=O)CCNCc1nc(-c2ccc3ncnc(Nc4ccc(OCc5cccc(F)c5)c(Cl)c4)c3c2)cs1.Cl [GW583340]	0%
Cn1ccc2ncnc(Oc3ccc(NC(=O)Nc4cccnc4)c(Cl)c3)c21	0%
Fc1cccc(COc2ccc(Nc3ncnc4sc(-c5ccc[nH]5)cc34)cc2Cl)c1 [GW707818]	3%
Cl.Cn1ccc(-c2cccc(Nc3ccnc4cc(-c5nccs5)ccc34)c2)n1 [GW525701]	0%
CS(=O)(=O)CCNCc1ccc(-c2ccc3ncnc(Nc4ccc(OCc5ccccc5)c(Cl)c4)c3c2)o1.Cl [GW574783]	9%
COc1ccc(Nc2nccc(N3CCC(NC(=O)Nc4ccc5c(c4)OCO5)C3)n2)cc1 (centres unmarked) [GSK1379745]	0%
Fc1cccc(COc2ccc(Nc3ncnc4nn5ccccc5c34)cc2Cl)c1 [GW689066]	0%
Cc1ccc(O)cc1Nc1cc(C(F)(F)F)nc2ccc(-c3ccncc3)cc12 [GW630823]	0%
Cl.Fc1ccccc1COc1ccc(Nc2ncnc3ccc(-c4nnc(C(F)(F)F)o4)cc23)cc1Cl [GW424170]	0%
Clc1ccc(-c2cc(-c3c[nH]nc3-c3ccccn3)ccn2)cc1 [GW681251]	85%
C[C@H]1CC[C@@H](C(=O)Nc2ccccc2)CN1c1cc(-c2ccc3c(N)n[nH]c3c2)nc(N)n1 [GSK2283293]	0%
Oc1ccc2ncnc(Nc3ccc(OCc4ccccc4)cc3)c2c1 [GI262866]	0%
N#Cc1ccc(Oc2ccc(Nc3ncnc4cc[nH]c34)cc2Cl)cc1	5%
CC(C)(C)c1ccc(-n2cnc3c(N)ncnc32)cc1 [SKF-97263]	6%
Cc1ccc(C)c(NC(=O)NCCNc2ccnc(Nc3ccc(F)cc3)n2)c1 [GSK1379878]	0%
CCn1c(-c2ccncc2)nc2cnccc21 [SB-735216]	0%
COc1ccc(NC(=O)Nc2ccc(C)c(-c3ccc(C(=O)Nc4ccncc4)cc3)c2)cc1 [GSK1398475]	0%
Clc1cc(Nc2ncnc3cc[nH]c23)ccc1OCc1ccccn1	0%

From PMC5540273 (PLoS ONE, 2017)
